In all, about 360,000 compounds went through this assay and about 17,000 (4.7%) were called active. About 5% were inconclusive and are not listed. The list comes from a sample in which actives are over-represented; it also holds similar structures and randomly drawn compounds. Unmarked numbers belong to inactive results. Cut-off read from the data, not from the text of the source: active = activity change below about -50%; inconclusive = mostly about -30% to -49%; inactive = weaker than that.
Test: qHTS for Inhibitors of Inflammasome Signaling: IL-1-beta AlphaLISA Primary Screen
Settings: THP-1 LPS/ATP IL-1B secretion, 16 h; at 57.5 µM, stronger effect = lower value
Text: Inflammasomes are a set of intracellular multi-protein complexes that enable autocatalytic activation of inflammatory caspases and drive the innate immune response to counter harmful agents. […] A qHTS assay, based on AlphaLISA technology, was developed to screen the Molecular Libraries Small Molecule Repository (MLSMR) to look for novel inflammasome inhibitors. The assay detects IL-1B using AlphaLISA anti-IL-1B acceptor and donor beads. A decreased emission signal, indicating reduced IL-1B secretion, is the desired outcome for this assay. NIH Chemical Genomics Center [NCGC] NIH Molecular Libraries Probe Centers Network [MLPCN] MLPCN Grant: MH095513 Assay Provider: Shyam Biswal Ph.D., Johns Hopkins University Immunity. 2012 Jul 27;37(1):85-95. PMID: 22819042 [2] Curr Pharm Des. 2012;18(16):2320-8. PMID: 22390695
Three microliters containing 3000 THP-1 cells were dispensed into the wells of solid, white, tissue culture treated Greiner 1,536-well plates. Library compounds and positive control, Glyburide, were pin-transferred (23 nL) by a Kalypsys pin-tool equipped with a 1,536-pin array, resulting in final compound concentration ranges of 2.5 nM to 57.5 uM. After 1 hr of cell culture incubation (37 °C, 5% CO2), 1 microL of 1 microg/mL lipopolysaccharide (250 ng/mL, final) and 5 mM ATP (1.25 mM, final) were added to stimulate the cells. After 16 hr of cell culture incubation with the compounds, 1.5 uL of anti-IL-1B acceptor beads (6 ug/mL, final) and biotinylated antibody (0.6 nM, final) were added to the plate, followed by a 1 hr incubation at ambient temperature. To detect the secreted IL-1B, 1.5 uL of AlphaLISA SA-Donor beads (24 ug/mL, final) were added, followed by 30 min of incubation in the dark at ambient temperature. The AlphaLISA signal was read by a PerkinElmer EnVision plate reader with an ultrasensitive luminescence detector and 1536 Plate HTS AlphaScreen aperture (excitation of 680nm and emission of 615nm).
% is set by controls: 0 for no effect and ±100 for the full control effect.

Row | Structure (SMILES) | activity change
1 | O=C(NC1CCCCC1)C1CCC(CNS(=O)(=O)c2ccccc2)CC1 (stereo not given) | -6.12%
2 | CC(=O)OC1CCC2C3CCC4=C(CC(F)C(=O)C4)C3CCC12C (stereo not given) | 5.77%
3 | Nc1cccc2c1C(=O)N(Cc1nnc(-c3ccccc3Br)o1)C2=O | -5.13%
4 | C[C@@H]1CN([C@@H](C)CO)C(=O)c2cc(Br)cnc2O[C@H]1CN(C)Cc1ccc(-c2ccccc2)cc1 | -13.1%
5 | O=C(NC(=S)NC1CCCCC1)c1ccc(Cl)cc1 | -21%
6 | CC(Cc1cccs1)N(Cc1ccc(Cl)cc1)C(=O)c1ccncc1 (stereo not given) | 20.4%
7 | CCOC(=O)C1(C)CCCN(C(=O)c2cccc(Cl)c2)C1 (stereo not given) | 37%
8 | O=C1OCC2=C1C(c1ccc(Cl)cc1)c1cc3c(cc1O2)OCO3 (stereo not given) | -0.909%
9 | COc1ccc(-c2nc(N)ncc2-c2ccc(Cl)cc2)c(O)c1 | -11.3%
10 | O=C(NCc1ccco1)/C(=C\c1cccc([N+](=O)[O-])c1)NC(=O)c1ccco1 | 29.6%
11 | Cc1ccc(S(=O)(=O)c2cc3c(=O)n4cccc(C)c4nc3n(CCc3ccccc3)c2=N)cc1C | 20.8%
12 | NS(=O)(=O)c1ccc2nc(NC(=O)C3=COCCO3)sc2c1 | 4.02%
13 | Cc1cc(NC(=O)/C=C/C(=O)N(CC(=O)NC2CCCC2)c2ccc(F)cc2)no1 | -87.8% (active)
14 | CCc1nc2c(OCc3cccc(OC)c3)cccn2c1N(C)C(=O)C(C)C | 51.9%
15 | Cc1noc(C)c1-c1ccc(C(=O)NCc2ccncc2)c2occc12 | 60.8%
16 | Cc1oc2cc3oc(=O)ccc3cc2c1C | -4.45%
17 | O=C(Nc1ccc(N2CCCC2=O)cc1)c1cncc(Br)c1 | 1.56%
18 | CCN1C(=O)C(CC(=O)Nc2cc(C)ccc2C)SC1=Nc1ccc(S(N)(=O)=O)cc1 (stereo not given) | -5.39%
19 | Cc1ccc(N(C(=O)c2snc(C(N)=O)c2N)C(C(=O)NCC2CCCO2)c2c[nH]c3ccccc23)cc1 (stereo not given) | -66.2% (active)
20 | COc1ccccc1-c1cc2nc(NCc3cccc(Cl)c3)ccn2n1 | -19.9%
21 | CC(C)c1ccc(CC(=O)N2CCC2(C)C(=O)NS(=O)(=O)c2ccc(C(C)(C)C)cc2)cc1 (stereo not given) | 19.2%
22 | CCC1C=C(c2ccccc2)C=CN=C1N(CC)CC (stereo not given) | -9.78%

Row | Structure (SMILES) | activity change
23 | CSCCC(NC(=O)c1ccc(Cl)cc1Cl)C(=O)NNC(=O)c1csc(N2CCOCC2)n1 (stereo not given) | -2.31%
24 | C[C@@H]1ON(C)[C@H]2C[C@H]3c4cc(N5CCN(C)CC5)ccc4CCN3C(=O)[C@@H]12 | -12.3%
25 | O=C(c1ccc2c(c1)C(=O)N(c1ccc(Cl)cc1)C2=O)N1CCN(c2ccccn2)CC1 | 15.8%
26 | Cc1cccc(N(CC(=O)N=Nc2c(O)[nH]c3ccccc23)S(C)(=O)=O)c1C | 19.5%
27 | Cc1cc(C)c(S(=O)(=O)N(C)CC(=O)NCC2CCCO2)c(C)c1 (stereo not given) | 4.54%
28 | O=C(COC(=O)c1ccncc1)Nc1ccc2c(c1)OCO2 | 7.7%
29 | CCC1OC(C2CC2)CC2=C1C(=O)OC(C)(C)O2 (stereo not given) | 29.6%
30 | CN(C)CCNC(=O)Nc1cccc(Cl)c1Cl | 2.19%
31 | Cc1ccc(NC(=O)[C@H](Cc2ccccc2)NC(=O)CC[C@H]2O[C@@H](n3ccc(=O)[nH]c3=O)[C@H](O)[C@@H]2O)cc1C | 6.2%
32 | CCN1CCN(CCNC(=O)c2ccc3c(c2)NC(=O)/C(=C\c2cccc(Cl)c2)S3)CC1 | 12.3%
33 | O=C(CNc1ccccc1N1CCCC1=O)Nc1cc(Cl)ccc1-n1cncn1 | -19.4%
34 | O=C1C2C3C=CC(C3)C2C(=O)N1c1ncc([N+](=O)[O-])s1 (stereo not given) | 6.51%
35 | COc1ccc(C(C[N+](=O)[O-])n2nc(C)cc2C)cc1 (stereo not given) | -102% (active)
36 | Cc1nc2nc(SCC(=O)NCc3ccco3)nn2c(C)c1Cc1ccccc1 | -78.8% (active)
37 | COc1cccc(/C=N/Nc2cc(C)nc(-c3ccccc3O)n2)c1O | -99.4% (active)
38 | CCOC(=O)C1(CCOc2ccccc2)CCN(Cc2ccc(C#CCCO)cc2)CC1 | -57.7% (active)
39 | CC(C)Cc1nnc(NC(=O)CCc2ccccc2)s1 | 8.78%
40 | Clc1ccc(-n2nnnc2CN2CCCCC2)cc1Cl | 9.91%
41 | O=C(CSc1ccccc1)Nc1ccc(C(=O)Nc2cccc(O)c2)cc1 | 3.28%
42 | COc1cc(/C=N/O)cc(Br)c1OS(=O)(=O)c1ccc(C)cc1 | -4.12%
43 | O=C(O)CC12CC3CC(C1)CC(n1ncc(NCc4ccc(F)cc4)c(Cl)c1=O)(C3)C2 | -16%
44 | CSc1nnc(NC(=O)c2nc(S(=O)(=O)Cc3ccc(C)cc3)ncc2Cl)s1 | -105% (active)

Row | Structure (SMILES) | activity change
45 | CCOc1ccc(Cl)cc1-c1cc(C(=O)NCc2cccs2)[nH]n1 | -22.8%
46 | Cc1cc(C)c(C=NNc2nc3c([nH]2)c(=O)n(C)c(=O)n3C)c(C)c1 | -9.11%
47 | O=C(/C=C/c1ccc(Cl)cc1)N1CCN(c2ccccc2[N+](=O)[O-])CC1 | -78.3% (active)
48 | CN1c2ccc(C=O)c3c(C=O)ccc(c23)N(C)C1(C)C | -96.3% (active)
49 | O=C(c1ccc2ccccc2n1)N1CCN(c2ccccc2Cl)CC1 | -2.41%
50 | C[C@]12CC[C@H](O)CC1=CCC1C2CC[C@@]2(C)C1CC[C@@H]2NC(=O)CCC(=O)O (stereo not given in full) | 14.7%
51 | O=C(c1ccc(CS(=O)Cc2ccccc2Cl)o1)N1CCN(c2ccccc2)CC1 (stereo not given) | -50.4% (active)
52 | Cc1ccc2c(C)c(C(=O)N3CCN(c4ccncc4)CC3)oc2c1C | -52.1% (active)
53 | COCCNC(=O)CN(Cc1ccco1)C(=O)CCC(=O)Nc1nccs1 | -4.97%
54 | COc1ccccc1CNC(=O)c1cc(-c2cc(Cl)ccc2C)n[nH]1 | -16.3%
55 | CC(NCc1nc2ccccc2n1C)C12CC3CC(CC(C3)C1)C2 (stereo not given) | -94.3% (active)
56 | CCOC(=O)C1(CCOC)CCN(Cc2ccc(C(=O)OC)cc2)CC1 | 4.83%
57 | Cc1ccc(-c2csc(C(C#N)=C(O)CN3CCN(C(=O)c4ccco4)CC3)n2)cc1 | -7.72%
58 | COc1ccccc1N1CCN(/N=C\C(Br)=C\c2ccccc2)CC1 | -66.9% (active)
59 | CC(C)NC(=O)N1Cc2cc(C(=O)NCC(F)(F)F)nc(-c3cccc(-c4cc5ccccc5o4)c3)c2[C@@H]1CCO | -22.8%
60 | CSc1cccc(NC(=O)CSc2ccccc2)c1 | -2.08%
61 | COc1ccc(NC(=O)c2cc(-c3ccc(C)o3)nc3ccccc23)cc1 | -5.74%
62 | O=C(NC1CCCCC1)c1ccc(CNc2c(N3CCOCC3)c(=O)c2=O)cc1 | -13.2%
63 | NC(=O)c1ccc(NC(=O)COC(=O)c2ccc([N+](=O)[O-])cc2)cc1 | 3.51%
64 | COc1ccc(CC2c3cc(OC)c(OC)cc3CC[N+]2(C)CCC(=O)OCCCCCOC(=O)CC[N+]2(C)CCc3cc(OC)c(OC)cc3C2Cc2ccc(OC)c(OC)c2)cc1OC (stereo not given) | -63.5% (active)
65 | CNC(=O)C1CN(C(=O)c2cccc(S(=O)(=O)N3CCc4ccccc43)c2)c2ccccc2O1 (stereo not given) | 31.5%
66 | COC(=O)C[C@@H]1C=C[C@@H](NC(=O)c2ccc3c(c2)OCO3)[C@@H](CO)O1 | 7.5%

Row | Structure (SMILES) | activity change
67 | C[C@@H]1CN([C@@H](C)CO)C(=O)CCCn2cc(nn2)CO[C@H]1CN(C)S(=O)(=O)c1ccc(-n2cccn2)cc1 | -5.6%
68 | S=C(Nc1cccc(Cl)c1)Nc1ccc2c(c1)OCCO2 | -23.6%
69 | CCCCn1nnnc1C(c1cc2ccccc2o1)N(C)Cc1ccc(Cl)c(Cl)c1 (stereo not given) | 1.13%
70 | CSc1ncnc2c1ncn2CC(=O)C1CCC2C3CCC4=CC(=O)CCC4(C)C3CCC12C (stereo not given) | -64.8% (active)
71 | CN(C)CCOc1ccc(Cl)cc1C(C)(C)C | -13.6%
72 | O=C(NCC1CCCO1)c1cc2c([nH]c3ccccc32)c(-c2ccc(F)cc2)n1 (stereo not given) | -10.2%
73 | COc1ccc(Cn2c(=O)oc3ccccc32)cc1 | -4.96%
74 | CC(Oc1ccc(F)cc1)C(=O)Nc1cc(S(=O)(=O)N2CCOCC2)ccc1N1CCN(C)CC1 (stereo not given) | -9.51%
75 | Cc1cccc(N(C(=O)c2csnn2)C(C(=O)NCc2ccccc2)c2ccncc2)c1 (stereo not given) | -12.7%
76 | CN(CC(=O)NC1CCCCC1)S(=O)(=O)c1ccc(Br)s1 | 2.52%
77 | COC(=O)c1ccccc1Sc1c(/C=N/OCc2ccc(Cl)cc2)c(C(F)(F)F)nn1C | 20.2%
78 | CC1(C)O[C@@H]2CC3C4C[C@H](F)C5=CC(=O)C=CC5(C)C4C(O)CC3(C)[C@]2(C(=O)CO)O1 (stereo not given in full) | -54.9% (active)
79 | CC(=O)N[C@H]1[C@H]([C@H](O)[C@H](O)CO)OC(C(=O)O)=C[C@@H]1O | 1.96%
80 | COc1ccc(CCn2c(=N)c(C(=O)NCC3CCCO3)cc3c(=O)n4cccc(C)c4nc32)cc1OC (stereo not given) | -11.6%
81 | CCOC(=O)C1(Cc2ccccc2C(F)(F)F)CCN(C(=O)c2cc(C)n(C)n2)CC1 | 58%
82 | O=C(NCc1ccccc1)C(c1ccc(F)cc1)N1CCN(C(=O)C2CCCO2)CC1 (stereo not given) | 0%
83 | O=C(/C=C/c1cn(-c2ccccc2)nc1-c1ccc2c(c1)OCCO2)NCCCN1CCOCC1 | -92.2% (active)
84 | COc1cccc(-c2cc3nc(NCc4ccccc4OC)n(C)c(=O)c3s2)c1 | 0.83%
85 | CC(NC(=O)c1ccccc1)C(=O)OCC(=O)Nc1cccc(S(=O)(=O)N2CCCC2)c1 (stereo not given) | -0.602%

Source: PubChem BioAssay AID743279 (National Center for Advancing Translational Sciences (NCATS), 2014)
